# Results from PubChem BioAssay AID430 (Sanford-Burnham Center for Chemical Genomics, 2006).
# About 1,100 (1.7%) of roughly 63,000 compounds were called active. This is one part of a sample in which actives are shown more often than they occur. No stated cut-off is given here; in the data, active means cytotoxicity above about 50%; inactive means the rest. Results with a measured potency or affinity are listed apart.
# Test: cytotoxicity in HPDE-C7 cells, cell-based, fluorescence, HTS (AID 430);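 further: cells exposed to compound for 48 hours before viability readout; 0% = vehicle and 100% = reference cytotoxic drug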
# Settings: HPDE-C7 pancreatic duct cells viability, at 10 µM, active compounds read high
row,Compound,cytotoxicity
1,CN1C(=O)C(O)(CC(=O)c2cccc(-n3cccc3)c2)c2ccccc21 (centres undefined),-0.5% (inactive)
2,Cc1nc2ccc(C(=O)c3ccccc3)cc2[nH]1,-13.6% (inactive)
3,CCn1c(SCC(=O)N(C(C)C)C(C)C)nnc1-c1cc2ccccc2cc1O,-2.4% (inactive)
4,O=C(c1ccccc1)N(Cc1ccc(F)cc1)C1CCS(=O)(=O)C1 (centres undefined),-9.7% (inactive)
5,Cc1nc2sc(C(c3ccccc3)N3CCN(CCO)CC3)c(O)n2n1 (centres undefined),-1.3% (inactive)
6,c1ccc(Cn2nnc3c(N4CCN(Cc5ccc6c(c5)OCO6)CC4)ncnc32)cc1,11.9% (inactive)
7,Cc1cc(C(=O)OCC(=O)N2CCN(c3ccccc3)CC2)c2ccccc2n1,-8.3% (inactive)
8,CCN(CC)C(=O)CSc1nnc(-c2cccs2)n1Cc1ccco1,17.7% (inactive)
9,CC1CCN(S(=O)(=O)c2ccc(NC(=O)c3cccs3)cc2)CC1,19.6% (inactive)
10,CCCCCc1c(C)nc(NCc2ccccc2)[nH]c1=O,-8.7% (inactive)
11,CCOC(=O)c1c(C)oc2c1c(/C=N/c1ccccn1)c(O)c1ccccc12,1.4% (inactive)
12,CCCC(C)NC(=O)c1ccc(F)cc1 (centres undefined),-1.2% (inactive)
13,CCOc1ccc2nc(C(C)O)[nH]c2c1 (centres undefined),-5.7% (inactive)
14,O=C(CCCN1CCOCC1)c1ccc2c(c1)OCCO2,7.8% (inactive)
15,COc1cc(Cl)ccc1S(=O)(=O)n1nc(C)cc1C,7.8% (inactive)
16,Cc1cc(C(=O)N2CCN(Cc3ccc4c(c3)OCO4)CC2)on1,0.3% (inactive)
17,NC1=NC2(CCN(Cc3ccccc3)CC2)n2c(nc3ccccc32)N1,0.8% (inactive)
18,Cc1[nH]c(=O)[nH]c(=O)c1NS(=O)(=O)c1ccc2c(c1)CCCC2,10.1% (inactive)
19,Cc1ccc(-n2ncc(C#N)c2/N=C/N(C)C)cc1,8.6% (inactive)
20,Clc1ccc(Cn2nnc(-c3ccc(CN4CCOCC4)cc3)n2)cc1,-26.4% (inactive)
21,CCCNC(=O)c1cc(-c2ccco2)on1,-2.4% (inactive)
22,CN1CCN(c2ncnc3c2sc2nc(N4CCCC4)c4c(c23)CC(C)(C)OC4)CC1,-7.2% (inactive)
23,Cc1ccc2[nH]c3c(N4CCCCCC4)ncnc3c2c1,23.7% (inactive)
24,COc1ccc(-c2[nH]ncc2Oc2ccccc2OC)c(O)c1,6.8% (inactive)
25,CCOC(=O)C1CCN(C(=O)CSc2n[nH]c(=O)[nH]c2=O)CC1,9.8% (inactive)

row,Compound,cytotoxicity
1,Cc1nc(CNS(=O)(=O)c2ccc3c(c2)CCCC3)cs1,-11.4% (inactive)
2,COc1cc(-c2cc(C(=O)N3CCN(c4ccccn4)CC3)c3ccccc3n2)cc(OC)c1OC,14.4% (inactive)
3,O=C(Nc1ccc2c(c1)OCO2)Oc1ccccc1,-9.1% (inactive)
4,CCc1cc(-c2[nH]ncc2-c2ccc3c(c2)OCO3)c(O)cc1O,46.1% (inactive)
5,CCOc1ccc(NC(=O)c2ccccc2NC(=O)CN2CCN(C(C)=O)CC2)cc1,-0.6% (inactive)
6,CCOC(=O)c1ccc(-n2c(=O)[nH]c3ccccc3c2=O)cc1,-12.3% (inactive)
7,CC(=NCC1CCNCC1)C1=C(O)CC(C)(C)CC1=O,-8.1% (inactive)
8,O=C1CC(c2ccco2)CC2=C1C1c3ccccc3C(=O)N1c1ccccc1N2 (centres undefined),64.9% (active)
9,COc1ccc2c(C)nc(Nc3nc(C)cc(C)n3)nc2c1,-4.7% (inactive)
10,C[C@]12CC[C@@H]3c4ccc(O)cc4CC[C@H]3[C@@H]1CCC2=O,12.1% (inactive)
11,COc1ccccc1-c1cc(C(=O)Nc2ccc(F)cc2F)no1,-11.9% (inactive)
12,CNC(=O)CCn1nc(-c2ccc(Cl)cc2)c2ccccc2c1=O,10.8% (inactive)
13,CC(C)(C)c1cc(CN2CCN(CCO)CC2)cc(C(C)(C)C)c1O,-9.7% (inactive)
14,CCn1c(SCC(=O)N(Cc2ccccc2)C2CCS(=O)(=O)C2)nc2ccccc2c1=O (centres undefined),-7.3% (inactive)
15,Cc1csc(SCC(=O)Nc2c(C)n(C)n(-c3ccccc3)c2=O)n1,3.8% (inactive)
16,CN1CCN(c2ccccc2NC(=O)Cc2cn(C)c3ccccc23)CC1,-5.4% (inactive)
17,CCCCn1c(NC(=O)CC)c(C#N)c2nc3ccccc3nc21,10% (inactive)
18,CCOC(=O)c1cn(CC)c2cc(N3CCCCC3)c(F)cc2c1=O,3.7% (inactive)
19,CC(C)c1nc2oc3c(NCC4CCCO4)ncnc3c2c2c1COC(C)(C)C2 (centres undefined),-14.6% (inactive)
20,COc1ccc(CCNC(=O)COc2nsnc2N2CCOCC2)cc1OC,-12.4% (inactive)
21,CCOC(=O)CC(=O)CSc1nc(N)c(C#N)c(-c2ccc(Cl)cc2)c1C#N,54.7% (active)
22,CCC(=O)N=c1sc2c(OC)ccc(OC)c2n1C,1.2% (inactive)
23,COc1ccc(-c2cc(-c3cccs3)c(C#N)c(SCC(=O)NCc3ccco3)n2)cc1,52% (active)
24,Cc1[nH]c2ccccc2c1NC(=O)CN1CCN(c2cccc(C(F)(F)F)c2)CC1,62.1% (active)
25,O=C1c2ccccc2C(=O)N1CCSc1nnc(-c2ccco2)n1Cc1ccccc1,4.3% (inactive)

row,Compound,cytotoxicity
1,CC(=O)Nc1ccc(S(=O)(=O)NC(CC(=O)N(C)Cc2ccccc2)C(C)C)cc1 (centres undefined),-7.1% (inactive)
2,CCCc1nc(SCC(=O)N2CCc3ccccc32)c2c(=O)n(C)c(=O)n(C)c2n1,5.3% (inactive)
3,COc1ccc(C)cc1S(=O)(=O)NC1CCCC1,8.4% (inactive)
4,COc1cc2nc(NC(=O)c3ccccc3)[nH]c(=O)c2cc1OC,13.3% (inactive)
5,CCCN1CC23C=CC(O2)C(C(=O)O)C3C1=O (centres undefined),-2.8% (inactive)
6,O=C1NC(c2ccccc2)(C(F)(F)F)SC2=NCCCN12 (centres undefined),-2.2% (inactive)
7,Cc1ccc(-c2cc(-c3ccc(C)o3)nc(N)c2C#N)cc1,20.9% (inactive)
8,CCCSc1nc(C)cc(=O)[nH]1,1.4% (inactive)
9,CCOCCCN(Cc1cc2cc(C)cc(C)c2[nH]c1=O)C(=O)N(CC)CC,-8.9% (inactive)
10,Cc1ccc(NC(=O)Cn2c(=O)n(Cc3ccco3)c(=N)c3c4c(sc32)COC(C)(C)C4)cc1,24.6% (inactive)
11,Cc1ccc(OCc2nc(-c3ccccn3)no2)c(Br)c1,12.5% (inactive)
12,c1ccc(N(c2ccccc2)c2nc(N3CCOCC3)nc(N3CCOCC3)n2)cc1,4.8% (inactive)
13,Clc1ccccc1-c1nnn(Cc2ccc(-c3nn[nH]n3)cc2)n1,-10.8% (inactive)
14,CCc1nnc(NC(=O)CSc2nc3c(cc2C#N)CCC3)s1,30.8% (inactive)
15,COc1ccc(-n2c(N)c(C(=O)NCc3ccco3)c3nc4ccccc4nc32)c(OC)c1,14.2% (inactive)
16,COC(=O)c1ccc(Oc2cc(C)nc(NCc3ccccc3)n2)cc1,-4.2% (inactive)
17,CC(=O)c1sc(NC(=O)c2ccco2)nc1-c1ccccc1,-1% (inactive)
18,CCN(CC)S(=O)(=O)c1cccc(-c2nnc(SCC#N)n2Cc2ccccc2)c1,3.5% (inactive)
19,O=C(Nc1cc(=O)c2ccccc2o1)N1CCOCC1,11.2% (inactive)
20,CCOC(=O)c1[nH]c2ccc(F)cc2c1NC(=O)CN1CCN(C/C=C/c2ccccc2)CC1,64.9% (active)
21,CC(=O)Oc1ccc2cc(-c3nc4ccccc4n3C)c(=O)oc2c1,4.2% (inactive)
22,CCOC(=O)C1CCN(Cc2c(O)ccc3ccccc23)CC1,-5.8% (inactive)
23,COc1c(Cl)cc(Cl)cc1/C=N/n1cnnc1,-1.3% (inactive)
24,CC(C)CN(C#N)c1nc(N2CCOCC2)nc(N2CCOCC2)n1,6.3% (inactive)
25,O=c1c2ccccc2c(/C=N/c2ncn[nH]2)c(O)n1Cc1ccccc1,5.2% (inactive)

row,Compound,cytotoxicity
1,O=C(Nc1ccc2nc(-c3ccc(Br)o3)[nH]c2c1)c1ccco1,44.7% (inactive)
2,O=C(CSc1nnc(-c2ccc(O)cc2)n1Cc1ccco1)c1cccs1,-1.1% (inactive)
3,O=C(CSc1ccc2c(c1)OCCO2)NCCN1C(=O)CSC1=O,3.6% (inactive)
4,Cc1sc2ncnc(SCc3ccco3)c2c1C,-13.2% (inactive)
5,Cc1cc(C)c(C#N)c(SCC(=O)CC(=O)OC(C)C)n1,34.5% (inactive)
6,Cc1c(C(=O)OCCOC(C)C)[nH]c2c1C(=O)CC(c1ccco1)C2 (centres undefined),59.9% (active)
7,CCOC(=O)Nc1ccc2c(c1)N(C(=O)CN1CCN(C)CC1)c1ccccc1S2,5.2% (inactive)
8,O=C(O)Cn1cc(C(=O)c2cccs2)c2ccccc21,-14% (inactive)
9,CN(C)C=Nc1ncc2c([nH]c3ccccc32)c1C#N,15.4% (inactive)
10,COc1cc(C(=O)Nc2ccccn2)cc(OC)c1OC,5.4% (inactive)
11,COc1cccc(OC)c1-c1nn2c(-c3cc(-c4ccccc4)n[nH]3)nnc2s1,68.9% (active)
12,COC(=O)Cc1cc(=O)[nH]c(/N=C(/NC(=O)c2ccccc2)Nc2ccccc2C)n1,2.1% (inactive)
13,CCOc1ccc(CCNC(=O)Cn2c(-c3nonc3N)nc3ccccc32)cc1OCC,-22.9% (inactive)
14,CCOC(=O)Cc1nnc2c(Nc3ccc(Cl)cc3)nc3nonc3n12,68.3% (active)
15,Cc1cc(C)c(C#N)c(SCS(=O)c2ccc(C(C)(C)C)cc2)n1 (centres undefined),-4.8% (inactive)
16,COc1ccc(C2=CC(c3sccc3C)n3nnnc3N2)cc1 (centres undefined),12.4% (inactive)
17,CC(NC(=O)NC1CCCCC1)C(c1cccs1)N1CCOCC1 (centres undefined),-7.5% (inactive)
18,CCOC(=O)c1sc(NC(=O)c2cccc(S(=O)(=O)N3CCN(C)CC3)c2)cc1C,51% (active)
19,Cc1cc(C)cc(OCC(=O)Nc2ccc(N3CCN(S(C)(=O)=O)CC3)cc2)c1,-17.3% (inactive)
20,Cc1ccc(C(=O)C2=C(O)C(=O)N(c3ncccn3)C2c2cccc(Cl)c2)o1 (centres undefined),22.7% (inactive)
21,Cc1cccn2c(=O)c3cc(C#N)c(=N)n(CCN4CCOCC4)c3nc12,5% (inactive)
22,Cc1cccc(C)c1NC1=NC(C)(C)N=C(N)N1,10.8% (inactive)
23,Cn1c(-c2ccc(F)cc2)cnc1NCc1ccccc1,-16.5% (inactive)
24,O=C(Oc1cccc(Br)c1)c1cccnc1,-5% (inactive)
